Measured values published in PubChem BioAssay (NCI).
About 83,000 compounds went through this panel and 20% of them were active in at least one assay; those are over-represented in the sample as a whole.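 48-hour exposure, single concentration, 96-well plates; percent growth endpoint where 0 means no net growth. Active: below 10.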 Activity calls are given as the source filed them.

system: SNB-75 CNS; experiment: NCI-60 one-dose screen, 48 h (100 = growth as untreated, 0 = no growth, -100 = all killed); conditions: 10 µM unless noted

| SMILES | growth |
| --- | --- |
| CN(CCn1sc(=O)n(Cc2ccccc2)c1=O)Cc1ccc2c(Cl)cc(Cl)c(O)c2n1 | 74.6% (inactive) |
| CCN(CC)CCOc1ccc(C(=C(C)c2ccc(Cl)cc2)c2ccc(OCCN(CC)CC)cc2)cc1 | -92.6% (active) |
| CC(=O)OC[C@]12CCC(C)(C)C[C@H]1[C@@]1(O)[C@H](O)C[C@@H]3[C@@]4(C)CCCNC(C)(C)[C@@H]4CC[C@@]3(C)[C@]1(C)CC2 | 115% (inactive) |
| Cc1ccc(CNc2ccc(Cl)cc2NCc2ccc(C)c(O)c2)cc1O | 41.1% (inactive) |
| COc1ccc(C(=O)C2C(c3ccc(OC)cc3)CN(C)C23C(=O)Nc2ccccc23)cc1 (stereo not drawn) | 76.7% (inactive) |
| O=C(O)CCCN1C(=O)/C(=C/C(Cl)=C/c2ccccc2)SC1=S | 35.9% (inactive) |
| O=C1/C(=C/c2ccc(Cl)cc2)COc2ccc(O)c(O)c21 | 18.2% (inactive) |
| COc1cc(CNC(=O)/C=C/C=C/c2ccc3c(c2)OCO3)ccc1OCc1cn(-c2ccc(C)c(C)c2)nn1 | 88.4% (inactive) |

system: SNB-19 CNS; experiment: as above; conditions: 10 µM unless noted

| SMILES | growth |
| --- | --- |
| CS(=O)(=O)Nc1cc(-c2ccc3ncnc(Nc4ccc5c(cnn5Cc5ccccn5)c4)c3c2)cnc1Cl | 80.6% (inactive) |
| CO[C@H]1/C=C(/C)CCC[C@H](C)[C@H](O)[C@@H](C)C(=O)C(C)(C)[C@@H](O)CC(=O)O[C@@H]1/C(C)=C/c1csc(C)n1 | 31.2% (inactive) |
| COc1ccc2nc3ccc(OC)cc3c(SCCCN)c2c1 | 94.8% (inactive) |
| CCCCCCCCCCCCCCCC(N)c1ccccc1 (stereo not drawn) | 23.9% (inactive) |
| CC1=C(Nc2ccc(N3CCN(C)CC3)cc2)C(=O)c2cncnc2C1=O | 97.3% (inactive) |
| CN(C)c1ccc(/C=C/C(=O)c2ccc(-n3cc(CN4CCN(c5cc6c(cc5F)c(=O)c(C(=O)O)cn6C5CC5)CC4)nn3)cc2)cc1 | 31.6% (inactive) |
| CCN(CC)c1nc(SCc2ccccc2Cl)ncc1C | 96.4% (inactive) |
| CCN1CCN(Cc2cn(CC(=O)Nc3ccc4c(ccn4Cc4ccccc4)c3)nn2)CC1 | 98.4% (inactive) |
| O=C(O)[C@@H]1c2ccccc2-c2ccccc2[C@H]1C(=O)O | 100% (inactive) |
| O=C1CC(N2C(=O)/C(=C/C(Cl)=C\c3ccc([N+](=O)[O-])cc3)SC2=S)C(=O)N1c1ccc(Cl)cc1 (stereo not drawn) | 17.4% (inactive) |
| CCc1ccc(Oc2cn[nH]c2-c2ccc(OCCc3ccc(F)cc3)cc2O)cc1 | 108% (inactive) |
| CC1(C)CCC(S(=O)(=O)c2ccc3c(c2)/C(=N\O)c2cc(S(=O)(=O)N4CCC(O)(c5cccc(C(F)(F)F)c5)CC4)ccc2-3)CC1 | -81.9% (active) |
| Cc1cc(Cl)ccc1Nc1nc(C(F)(F)F)ccc1C(=O)N/N=C/c1ccc([N+](=O)[O-])cc1 | 22.7% (inactive) |
| CCOC(=O)c1[nH]c(=O)c2c(C)nc(-c3ccccc3)cc2c1O | 104% (inactive) |
| Oc1ccc(CN2CCC(N3CCCCC3)CC2)c2cccnc12 | 23.7% (inactive) |
| COc1cccc([C@H]2c3[nH]c4ccccc4c3C[C@H]3C(=O)N(CCCCCCC(=O)NO)CC(=O)N23)c1 | 68.4% (inactive) |
| C=CC(=O)NCc1ccc(Nc2nccc(-c3ccc(N4CCCC4)c(C#N)c3)n2)cc1 | 58.6% (inactive) |
| CC1=C(C(=O)OC(C)C)C(c2ccc3c(c2)OCO3)NC(=S)N1 (stereo not drawn) | 95.4% (inactive) |
| CCOC(=O)Cn1c(O)c(N=Nc2ccc(S(N)(=O)=O)cc2)c2cc(Br)ccc21 | 91.4% (inactive) |
| O=C(Cn1c2c(c3ccccc31)CCCC2)Nc1ccc(-c2nc3ccccc3s2)cc1 | 100% (inactive) |
| COC(C(=O)[C@@H](O)[C@@H](C)O)[C@@H]1Cc2cc3cc(O[C@H]4C[C@@H](O[C@H]5C[C@@H](O)[C@H](O)C(C)O5)[C@H](O)C(C)O4)c(C)c(O)c3c(O)c2C(=O)[C@H]1O[C@H]1C[C@@H](O[C@H]2C[C@@H](O[C@H]3C[C@@H](O)[C@H](OC)C(C)O3)[C@@H](O)C(C)O2)[C@H](O)C(C)O1 (stereo partly drawn) | 12.4% (inactive) |
| CCCCCCCCn1ccc2cc(NC(=O)CN3CCN(c4nc(C)cc(Cl)n4)CC3)ccc21 | 102% (inactive) |
| COc1ccc(/C=N/NC(=O)CCN2c3ccccc3Sc3ccccc32)cc1 | 75.4% (inactive) |
| CNC(=O)c1cc(Oc2ccc3c(c2)sc2nc(-c4cc(OC)c(OC)c(OC)c4)cn23)ccn1 | 82.2% (inactive) |
| CCCCCCNC(=O)Oc1ccc(/C(=C(/C)Cc2ccc(OC)cc2)c2ccc(OCCCN(C)C)cc2)cc1 | 45.7% (inactive) |
